# Source: PubChem BioAssay (NCATS)
# Several values for one entry are separate records, joined by “and”; a condition that tells them apart may be missing. Equal values may be shown once. Inconclusive results are not listed. Some compounds were tested as several samples or in several runs, with calls that do not always agree. Activity calls are given as the source filed them. Calls come from the whole dose curve; as a rule, active = well fitted inhibition curve with a large enough effect; inconclusive = small, poorly fitted or top-dose-only effect; inactive = no such curve, though single readings can be large or run the other way.
# Target: Cytochrome P450 2C19 (Homo sapiens) (UniProt P33261)
# Assay: qHTS Assay for Inhibitors and Substrates of Cytochrome P450 2C19 (AID 899); note: nearly all actives have a fitted effect of over 60% in size
# Conditions: recombinant CYP2C19, luciferin-H EGE luminescence; series mostly up to 57.1 µM
# Experimental: NIH Molecular Libraries Screening Centers Network [MLSCN]
# NIH Chemical Genomics Center [NCGC]
# The P450 gene superfamily is involved in the metabolism and clearance of xenobiotics. This assay used human CYP2C19 to measure the hydroxylation of ethylene glycol ester of 6' deoxyluciferin (Luciferin-H EGE; […]) to luciferin. The luciferin is then measured by luminescence after the addition of a luciferase detection reagent. Luciferin-H EGE concentration in the assay was equal to its KM for CYP2C19. Inhibitors and some substrates limit the production of luciferin, and decrease measured luminescence.
# NCGC Assay Protocol Summary:
# Two uL of enzyme and substrate mix (final concentrations: 5nM CYP2C19, 10uM Luciferin-H EGE, 50mM KPO4) were dispensed into a white, solid bottom 1536-well microtiter plate. 23nL of compound was transferred by a pin tool. The plate was incubated at 37C for 10 min. Two uL of an NADPH regeneration solution (Promega supplied reagent) was dispensed and the reaction was allowed to continue for 60 min at 37C. Then the reaction was stopped by reconstituted luciferin detection buffer. After another 20 min of incubation the plate was read on the ViewLux (Perkin Elmer) at 60 sec exposure and 2x2 binning. This protocol was carried out with Promega-Glo reagents and further information can be found at http://www.promega.com/tbs/tb325/tb325.pdf. Data were normalized to the to AC100 inhibition (57uM ketoconazole).
# Keywords: P450, CYP2C19, Luciferase, MLSMR, MLSCN, NIH Roadmap, qHTS, NCGC
# Potency is the fitted concentration of half-maximal effect.
# Cytochrome P450 2C19 (Homo sapiens), sequence (P33261 whole entry, looked up): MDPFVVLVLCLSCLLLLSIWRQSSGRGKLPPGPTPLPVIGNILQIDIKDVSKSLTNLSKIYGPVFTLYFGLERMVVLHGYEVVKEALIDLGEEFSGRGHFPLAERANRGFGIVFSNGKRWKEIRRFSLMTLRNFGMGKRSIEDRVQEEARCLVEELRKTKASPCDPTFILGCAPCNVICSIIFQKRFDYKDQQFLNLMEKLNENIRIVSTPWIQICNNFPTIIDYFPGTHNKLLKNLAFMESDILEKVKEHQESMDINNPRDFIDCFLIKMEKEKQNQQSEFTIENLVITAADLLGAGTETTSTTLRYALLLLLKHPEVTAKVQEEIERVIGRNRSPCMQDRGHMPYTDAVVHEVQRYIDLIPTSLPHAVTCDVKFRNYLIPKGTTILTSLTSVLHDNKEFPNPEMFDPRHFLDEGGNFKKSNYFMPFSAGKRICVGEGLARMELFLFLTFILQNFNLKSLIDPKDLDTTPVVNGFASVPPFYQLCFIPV
row,Compound,Potency
1,COc1ccccc1CNc1ccnc(-c2ccc3c(c2)OCO3)n1,3.16 µM (active)
2,Cn1cccc1C(=O)N1CCC2(CCCN(c3ccccc3)C2)CC1,7.94 µM (active)
3,CN(C)c1ncc2ncc(=O)n(CCc3ccccc3)c2n1,2 µM (active)
4,Cc1nc2cncnc2n(C2CC2)c1=O,3.98 µM (active)
5,CN(CCOc1ccc(C[C@H](Nc2ccccc2C(=O)c2ccccc2)C(=O)O)cc1)c1ccccn1,inactive and 3.98 µM (active)
6,Cc1cccc(CNc2ncncc2-c2ccc3c(c2)OCO3)c1,0.501 µM (active)
7,O=C(c1ccncc1)N1CCC2(CC1)CN(c1ccccc1)C2,0.316 µM (active)
8,O=C(c1cnccn1)N1CCC2(CCCN(c3ccccc3)C2)CC1,0.501 µM (active)
9,O=S(=O)(c1ccccc1)N1CCC[C@@]2(CCN(c3ccncc3)C2)C1,0.398 µM (active)
10,CN(Cc1ccco1)c1ncnc2ccc(-c3ccccc3Cl)cc12,3.16 µM (active)
11,CN1CCN(c2nc(-c3ccc(N(C)C)cc3)nc3ccccc23)CC1,inactive
12,Cc1noc(C)c1-c1cc(NCc2cccs2)ncn1,inactive
13,COc1ccccc1-c1cncnc1NCCc1cnc[nH]1,0.0794 µM (active)
14,COc1cccc(-c2ccc3ncnc(NCc4cccnc4)c3c2)c1,0.0126 µM (active)
15,CN1CCN(c2ncnc3ccc(-c4ccccc4Cl)cc23)CC1,3.98 µM (active)
16,COc1ccc(-c2nc3cnc(N4CCN(C)CC4)nc3n(Cc3cccs3)c2=O)cc1,inactive
17,CN(Cc1ccco1)c1ncncc1-c1ccccc1Cl,0.794 µM (active)
18,CN(C)c1ccc(-c2cc(-n3ccnc3)ncn2)cc1,7.94 µM (active)
19,Cc1ccccc1-c1cncnc1NCc1ccccc1,2 µM (active)
20,COc1ccccc1CNc1ncncc1-c1cccc(C#N)c1,3.16 µM (active)

row,Compound,Potency
1,CN(C)c1ccc(-c2cncnc2NCc2cccs2)cc1,0.631 µM (active)
2,COc1ccccc1-c1cc(NCc2ccccc2)ncn1,7.94 µM (active)
3,FC(F)(F)c1ccccc1-c1nc(NCc2cccs2)c2ccccc2n1,7.94 µM (active)
4,O=C(c1cc(C(F)(F)F)cc(C(F)(F)F)c1)N1CCC2(CCCN(Cc3nccs3)C2)CC1,inactive
5,O=c1c(-c2ccc(F)cc2)nc2cnc(N3CCNCC3)nc2n1-c1ccccc1,inactive
6,NCCC(=O)NCCc1cnc[nH]1,inactive
7,c1ccc(CNc2ccnc(-c3ccoc3)n2)cc1,3.98 µM (active)
8,CC(C)=CCc1c2c(c3occ(-c4ccc(O)c(O)c4)c(=O)c3c1O)C=CC(C)(C)O2,2 µM (active)
9,FC(F)(F)c1ccccc1-c1ccc2ncnc(NCc3cccnc3)c2c1,0.0079 µM (active)
10,Cc1cccc(CNc2ncnc3ccc(-c4ccc5c(c4)OCO5)cc23)c1,5.01 µM (active)
11,COc1cccc(-c2nccc(NCc3cccc(C)c3)n2)c1,6.31 µM (active)
12,Clc1ccccc1-c1cncnc1NCc1cccs1,1.58 µM (active)
13,Cc1ccccc1-c1cncnc1Nc1ccc(F)cc1,5.01 µM (active)
14,CN(Cc1ccco1)c1ncnc2ccc(-c3cccnc3)cc12,7.94 µM (active)
15,COc1cccc(-c2nc(NCc3ccccc3)c3ccccc3n2)c1,3.98 µM (active)
16,Cc1ccccc1-c1cncnc1NCc1cccs1,0.794 µM (active)
17,COc1ccccc1CNc1ccnc(-c2ccoc2)n1,7.94 µM (active)
18,O=C(c1cccc(F)c1)N1CCC2(CCCN(c3ncccn3)C2)CC1,6.31 µM (active)
19,c1cncc(CNc2ncncc2-c2ccc3c(c2)OCO3)c1,0.199 µM (active)
20,COc1ccc(CNc2ccnc(-c3ccc4c(c3)OCO4)n2)c(OC)c1,2.51 µM (active)
